Results published in PubChem BioAssay AID1159580 (chemical genetic matrix, 2015).
“And” between values parts separate entries of the source, which are not always exact repeats. Equal entries are not always repeated. The campaign covered roughly 5,500 compounds. About 2,000 (36%) were called active. Another 18% or so got no clear call; they are omitted. Cut-off read from the data, not from the text of the source: active = normalized growth mostly below about 0.91 (no sharp cut-off); inconclusive = no clear call, values can overlap the other calls; inactive = mostly above about 0.92. This is one part of the list.

Experiment: chemical genetic growth profiling, strain panel (AID 1159580);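 note: tested at 20 µM; growth read once vehicle control cultures reached saturation at 30 °C; 1 = growth at the plate median or of vehicle wells; lower values mean less growth of the strain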
Conditions: S. cerevisiae deletion strains, growth OD

Measured: normalized growth

O=c1cccc2n1CC1CC2CN2CCCC[C@@H]12 (some centres undefined)
inactive: locus YAL013W, strain DEP1, stronger effect = lower value 0.999 | locus YAL021C, strain ccr4, stronger effect = lower value 0.999 | locus YAL026C, strain drs2, stronger effect = lower value 0.983 | locus YAL030W, strain snc1, stronger effect = lower value 0.979 | locus YBL061C, strain skt5, stronger effect = lower value 0.983 | locus YBR009C, strain hhf1, stronger effect = lower value 0.947 | locus YBR021W, strain FUR4, stronger effect = lower value 1.01 | locus YBR023C, strain chs3, stronger effect = lower value 0.974 | locus YBR171W, strain sec66, stronger effect = lower value 0.974 | locus YBR229C, strain ROT2, stronger effect = lower value 0.953 | locus YBR231C, strain swc5, stronger effect = lower value 0.97 | locus YBR279W, strain paf1, stronger effect = lower value 0.988 | locus YCL011C, strain gbp2, stronger effect = lower value 0.983 | locus YCL016C, strain dcc1, stronger effect = lower value 0.976 | locus YCL029C, strain bik1, stronger effect = lower value 0.974 | locus YCL061C, strain MRC1, stronger effect = lower value 0.985 | locus YCL069W, strain vba3, stronger effect = lower value 0.98 | locus YCR088W, strain abp1, stronger effect = lower value 0.973 | locus YDL005C, strain med2, stronger effect = lower value 0.982 | locus YDL035C, strain GPR1, stronger effect = lower value 1 | locus YDL040C, strain nat1, stronger effect = lower value 0.961 | locus YDL074C, strain BRE1, stronger effect = lower value 1.01 | locus YDL101C, strain DUN1, stronger effect = lower value 0.992 | locus YDL134C, strain PPH21, stronger effect = lower value 0.989 | locus YDL185W, strain tfp1, stronger effect = lower value 0.971 | locus YDL192W, strain arf1, stronger effect = lower value 0.99 | locus YDR001C, strain nth1, stronger effect = lower value 0.968 | locus YDR069C, strain doa4, stronger effect = lower value 0.982 | locus YDR101C, strain arx1, stronger effect = lower value 1.03 | locus YDR137W, strain rgp1, stronger effect = lower value 0.994 | locus YDR150W, strain NUM1, stronger effect = lower value 0.992 | locus YDR159W, strain sac3, stronger effect = lower value 0.938 | locus YDR162C, strain NBP2, stronger effect = lower value 0.987 | locus YDR195W, strain ref2 0.946 | locus YDR297W, strain sur2, stronger effect = lower value 0.977 | locus YDR318W, strain mcm21, stronger effect = lower value 0.978 | locus YDR334W, strain swr1, stronger effect = lower value 0.978 | locus YDR335W, strain msn5, stronger effect = lower value 0.987 | locus YDR388W, stronger effect = lower value 0.985 | locus YDR392W, strain spt3, stronger effect = lower value 0.876 | locus YDR502C, strain sam2, stronger effect = lower value 0.981 | locus YEL003W, strain gim4, stronger effect = lower value 0.985 | locus YEL037C, strain rad23, stronger effect = lower value 0.983 | locus YEL061C, strain CIN8 (second series), stronger effect = lower value 0.974 | locus YEL061C, strain CIN8, stronger effect = lower value 0.991 | locus YER015W, strain faa2, stronger effect = lower value 0.976 | locus YER016W, strain bim1, stronger effect = lower value 0.971 | locus YER110C, stronger effect = lower value 0.972 | locus YER111C, strain swi4, stronger effect = lower value 0.977 | locus YER155C, strain BEM2 (second series), stronger effect = lower value 0.973 | locus YER155C, strain BEM2, stronger effect = lower value 1 | locus YER167W, strain BCK2, stronger effect = lower value 0.987 | locus YFR010W, strain ubp6, stronger effect = lower value 0.972 | locus YGL078C, strain dbp3, stronger effect = lower value 0.991 | locus YGL086W, strain mad1, stronger effect = lower value 1.04 | locus YGL167C, strain pmr1, stronger effect = lower value 0.968 | locus YGL173C, strain kem1, stronger effect = lower value 0.981 | locus YGL227W, strain vid30, stronger effect = lower value 0.974 | locus YGL240W, strain doc1, stronger effect = lower value 0.962 | locus YGL248W, strain PDE1, stronger effect = lower value 0.986 | locus YGL253W, strain hxk2, stronger effect = lower value 0.982 | locus YGR135W, strain pre9, stronger effect = lower value 0.982 | locus YGR229C, strain SMI1, stronger effect = lower value 0.993 | locus YGR252W, strain gcn5, stronger effect = lower value 0.968 | locus YHR013C, strain ard1, stronger effect = lower value 0.928 | locus YHR027C, strain rpn1, stronger effect = lower value 0.982 | locus YHR030C, strain SLT2, stronger effect = lower value 0.996 and 1.02 | locus YHR079C, strain IRE1 (second series), stronger effect = lower value 0.986 | locus YHR079C, strain IRE1, stronger effect = lower value 1.02 | locus YHR094C, strain hxt1, stronger effect = lower value 0.967 | locus YHR129C, strain ARP1, stronger effect = lower value 0.983 | locus YHR142W, strain chs7, stronger effect = lower value 1 | locus YHR200W, strain rpn10, stronger effect = lower value 0.975 | locus YIL066C, strain RNR3, stronger effect = lower value 0.987 | locus YIL073C, strain SPO22, stronger effect = lower value 0.967 | locus YIL125W, strain kgd1, stronger effect = lower value 0.986 | locus YIR030C, strain dcg1, stronger effect = lower value 0.984 | locus YJL092W, strain hpr5, stronger effect = lower value 0.981 | locus YJL095W, strain BCK1 (second series), stronger effect = lower value 0.978 | locus YJL095W, strain BCK1, stronger effect = lower value 1 and 1.01 | locus YJL115W, strain asf1, stronger effect = lower value 0.988 | locus YJL129C, strain trk1, stronger effect = lower value 0.982 | locus YJL134W, strain LCB3, stronger effect = lower value 0.983 | locus YJL154C, strain vps35, stronger effect = lower value 0.98 | locus YJL164C, strain tpk1, stronger effect = lower value 0.984 | locus YJL166W, strain qcr8, stronger effect = lower value 1.01 | locus YJL168C, strain set2, stronger effect = lower value 0.99 | locus YJL187C, strain SWE1 (second series), stronger effect = lower value 0.995 | locus YJL187C, strain SWE1, stronger effect = lower value 0.99
